# Only some compounds are listed: those with a hit (about 5.7% of all), similar ones and a draw of the others.
# HEK293 tox: cytotoxicity counter-screen for GLP-1 receptor inverse agonists; HEK293 cAMP-luciferase reporter cells, luminescence, 24 h; Potency, µM (top dose mostly 38.3 µM), for inactives: at the top dose activity change, negative = inhibition, usual class: inhibitors; 0.13% of 410,000 active; AID 624418;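 also: loss of luciferase light is scored as toxicity; potency is read from the fitted curve at half-maximal effect; % is scaled to controls: 0 for no effect and ±100 for the full control effect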
#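 To flag toxic compounds, the library was rerun on cells for 24 hr at 37 deg C and 5% CO2. Viability-linked luminescence was captured 12 min after adding luciferase detection reagent.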
# GLP-1R agonist: agonists of human GLP-1 receptor | P43220 | HEK293 GLP-1R CRE-luciferase, luminescence, 4-6 h; cells express a hypersensitive GLP-1R form | Potency, µM (top dose mostly 45.6 µM), for the others: at the highest dose activation, most hits filed as activators | 0.007% of 380,000 active; also: potency is read from the fitted curve at half-maximal effect; % of control where 0% means no effect
# GLP1R inv ag: acts as inverse agonist at human GLP-1 receptor | P43220 | HEK293 GLP-1R CRE-luciferase, luminescence, 24 h; GLP-1R form is constitutively active | Potency, µM (highest dose often 38.3 µM), without a hit: at the highest dose activity change, negative = inhibition, hits mostly inhibitors | 1.6% of 410,000 active; also: potency is read from the fitted curve at half-maximal effect; % is scaled to controls: 0 for no effect and ±100 for the full control effect; nearly all actives have a fitted effect of over 55% in size
#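 Assay principle: reduced luminescence from a cAMP-responsive reporter in HEK293 cells co-expressing a constitutively active GLP-1R. Conditions: 24 hr compound incubation, 37 deg C, 5% CO2.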
# D3 antag: blocks the human D3 dopamine receptor. max response, negative = inhibition, %. 2.5% of 360,000 active. AID 652054. D3R cells, DiscoveRx beta-arrestin luminescence, antagonist mode; active compounds read low. P35462; in the data active = max response below about -50%; inconclusive = no clear call, values can overlap the other calls; also: % is scaled to controls: 0 for no effect and ±100 for the full control effect
# Target sequence (P35462 whole entry, looked up): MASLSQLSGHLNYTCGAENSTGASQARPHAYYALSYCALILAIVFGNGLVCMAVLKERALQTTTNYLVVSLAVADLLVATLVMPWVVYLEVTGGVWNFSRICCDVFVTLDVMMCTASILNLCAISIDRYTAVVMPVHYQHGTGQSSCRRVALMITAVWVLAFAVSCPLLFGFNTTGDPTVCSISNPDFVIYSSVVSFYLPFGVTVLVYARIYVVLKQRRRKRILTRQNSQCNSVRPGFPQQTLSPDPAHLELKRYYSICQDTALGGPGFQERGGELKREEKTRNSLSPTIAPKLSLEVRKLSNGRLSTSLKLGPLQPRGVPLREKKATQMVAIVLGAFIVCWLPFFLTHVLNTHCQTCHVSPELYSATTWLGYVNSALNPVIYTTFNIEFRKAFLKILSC
#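 Cells plated overnight at 1500 cells/well, then exposed to library compounds with dopamine controls for 90 minutes at 37 degrees C. DiscoveRx reagent added for 30–60 minutes at room temperature; luminescence read, quantitative HTS format.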
# ClpP mod: qHTS Assay for Activators of ClpP. 1.9% of 340,000 active. Potency, µM (highest dose often 57.5 µM), inactives show top-dose activity change, negative = active. purified B. subtilis ClpP, FRET peptide cleavage, 20 min. ATP-dependent Clp protease proteolytic subunit (Bacillus subtilis (strain 168)), P80244; active = well fitted falling curve with a large enough effect; inconclusive = small, poorly fitted or top-dose-only effect; inactive = no such curve, though single readings can be large or run the other way; also: potency is read from the fitted curve at half-maximal effect; the source files actives as falling curves though it sought activators and does not explain the sign; nearly all actives have a fitted effect of over 65% in size
# Target sequence (P80244 whole entry, looked up): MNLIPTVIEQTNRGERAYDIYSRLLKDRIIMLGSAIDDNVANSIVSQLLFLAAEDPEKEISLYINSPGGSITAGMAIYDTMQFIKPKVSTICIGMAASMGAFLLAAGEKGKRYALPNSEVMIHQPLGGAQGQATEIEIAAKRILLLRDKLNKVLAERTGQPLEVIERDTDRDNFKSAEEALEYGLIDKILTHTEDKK
#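 Buffer: 100 mM Tris/HCl pH8, 100 mM KCl, 0.05% low protease BSA, 2.5% glycerol, 0.01% Tween-20. ClpP 10 microg/mL final; 20 min RT; delta FRET normalized to ADEP and DMSO controls.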
# DRD3 agonist: activates the human D3 dopamine receptor; P35462; D3R DiscoveRx beta-arrestin cells, luminescence, 90 min; max activation, %; 0.58% of 410,000 active; AID 652048; in the data active = max activation above about 30%; also: 0% is about no effect
#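 Cells at 1500/well, incubated overnight, then treated with pinned compounds (dopamine as control) for 90 min at 37 degrees C. DiscoveRx reagent added for 30 - 60 minutes at room temperature; luminescence read.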
# Starred values were filed as active, the others as inactive; u = inconclusive; x = not tested or not shown; ! = not confirmed by another sample. Unless noted, calls follow the shape of the dose curve; as a rule, active = well fitted curve in the direction sought with a large enough effect; inconclusive = small, poorly fitted or top-dose-only effect, or another doubt; inactive = no such curve, though single readings can be large; an effect the other way counts as inactive or inconclusive.
SMILES,HEK293 tox,GLP-1R agonist,GLP1R inv ag,D3 antag,ClpP mod,DRD3 agonist
CCN1CCSc2ccc(C(=O)NCc3ccc(F)cc3)cc21,17%,19%,u,x,4%,-20
Cc1ccc2cc(CN(C)C(=O)c3cccc(Cl)c3)c(=O)[nH]c2c1,-4%,x,-2%,x,-24%,5
COc1cccc(/C=C/c2cnc3ccccc3n2)c1OC,x,x,x,x,-18%,x
COc1ccccc1CC(=O)N1CCN(c2ccccn2)CC1,-1%,-17%,16%,-7,22µM*,4
CC(C)(C=O)C1=CC(=O)c2ccccc2C1=O,u,-24%,0%,-111*,0%,-28
COc1ccc(C2=NN(S(C)(=O)=O)C(c3cn(-c4ccccc4)nc3-c3cccs3)C2)cc1 (stereo not given),2%,x,7%,x,14µM*,5
N#C/C(=C(/O)COC(=O)CSc1ccc(Cl)cc1)c1nc2ccccc2[nH]1,8.9µM*,-18%,u,-9,-13%,-7
O=c1oc2ccccc2n1CCCOc1ccccc1Cl,29%,x,u,x,-2%,-11
COc1cc(OC)c(NC(=O)C(C)n2nc(-c3ccc(C)cc3)c3c(c2=O)CCCC3)cc1Cl (stereo not given),-18%,x,u,x,0%,1
COc1ccc(-c2nc3c(C#N)c[nH]n3c2NC2CCCCC2)cc1,-27%,x,-26%,x,2%,-9
COc1ccc(NC(=O)CN2CCC(C)CC2)cc1,-21%,-13%,8%,-69*,0%,-20
O=C(NC1CCN(C(=O)Nc2cccc(Cl)c2)CC1)C1CCCCC1,3%,5%,-12%,5,-2%,-7
CCC(C)Sc1ccc(-c2nc3cnccn3c2NC2CCCCC2)cc1 (stereo not given),127%,3%,u,74,4%,26
O=C1/C(=C/c2ccccc2[N+](=O)[O-])COc2ccccc21,u,-7%,u,-71*,1%,-12
CC1CCN(CCOCCOc2ccc(Cl)cc2Br)CC1,-22%,11%,u,-88*,-1%,-28
Cc1ccc(NC(=O)C2CCCN(c3nnc(C)c4c(C)n(-c5ccccc5)nc34)C2)cc1Cl (stereo not given),-18%,x,18%,x,-11%,20
FC(F)(F)c1ccc(C2=Nc3ccccc3NC(c3cccs3)=N2)cc1,-4%,x,-7%,x,2%,-3
O=C(N/N=C/C1C(c2ccccc2)C1(Cl)Cl)c1cccc(Br)c1 (stereo not given),-12%,-17%,u,-53*,1%,-3
COc1ccccc1NC(=O)Nc1nc(CC(=O)Nc2cc(F)ccc2F)cs1,u,-6%,5.6µM*,19,-24%,-10
Cc1ccc(C)c(NC(=O)CCN2CCN(c3ccccc3F)CC2)c1,-1%,-4%,-21%,-64*,-2%,15
O=C(Nc1nnc(SCc2ccc(F)cc2)s1)c1ccccn1,5.6µM*,u,u,-66*,x,-26
Cc1[nH]c2ccccc2c1/C=N/NC(=O)c1cc(C(C)(C)C)[nH]n1,-43%,12%,u,-59*,-2%,-43
Nc1c([N+](=O)[O-])cc2c3c(cccc13)CC2,-11%,-5%,-2%,-73*,-4%,-7
CCOC(=O)c1c(NC(=O)COC(=O)CCOc2ccc(OCC)cc2)sc(C(=O)N(C)C)c1C,-2%,13%,48%,-8,x,-4
Cc1cc(NS(=O)(=O)c2ccc(NC(=O)C(F)(F)F)cc2)nc(C)n1,-3%,3%,2%,-9,x,30*
SMILES,HEK293 tox,GLP-1R agonist,GLP1R inv ag,D3 antag,ClpP mod,DRD3 agonist
CC(C)n1cc(-c2ccc(Cl)cc2)cc(C#N)c1=O,30%,7%,u,6,32µM*,-5
Cc1ccc(CN2CCCn3nc(C(=O)NCCc4ccccc4Cl)cc3C2=O)cc1,-1%,x,u,x,1%,-4
Cc1cc(N2C3CCC2CC(O)(c2ccc(F)cc2)C3)nc(-c2ccccc2)n1 (stereo not given),-24%,-4%,u,-60*,-10%,-23
CCn1cc(C(=O)OCC(=O)N2C(C)CCCC2C)c(=O)c2ccc(C)nc21 (stereo not given),9%,-3%,15%,-12,16µM*,-3
CCOc1ccccc1N1CCN(C(=S)NC(=O)C23CC4CC(CC(C4)C2)C3)CC1,u,3%,u,5,1%,-8
Cc1cc(Cl)ccc1-n1c(CCC(=O)O)ccc1-c1cccs1,-1%,x,u,x,-3%,1
O=C(CCNS(=O)(=O)c1ccc2c(c1)CCCC(=O)N2)NCc1ccccc1Cl,-1%,-2%,-7%,x,-14%,2
COc1ccc(NC(=O)CN2CCN(c3ccc(C)cc3C)CC2)cc1,-4%,-1%,u,15,-6%,-4
Brc1ccc(CN2CCc3nc(N4CCN(c5ncccn5)CC4)ncc3C2)cc1,-8%,x,-22%,x,27%,6
CCOc1ccc(-c2cc3nc(C4CCN(C(=O)OC(C)(C)C)CC4)c(C(=O)Nc4ccc(C)c(F)c4)cn3n2)cc1,-10%,x,6%,x,-21%,14
Cc1ccc(Cl)cc1N1CCN(CC(O)COC(C)C)CC1 (stereo not given),-15%,-2%,u,-79*,0%,-14
CCCCC(CC)CNC(=O)CN(C)S(=O)(=O)c1ccc2c(c1)c(=O)n(C)c(=O)n2C (stereo not given),-5%,1%,-13%,x,-2%,-5
COc1ccc(N2CCN(C(=O)CSc3ncccc3-c3nc4ccccc4[nH]3)CC2)cc1,-5%,-10%,0%,-25,25µM*,-2
CC1(C)CC2CC(C)(CN2C(=O)COC(=O)c2ccc(Cl)cc2N)C1 (stereo not given),15%,-12%,u,8,28µM*,-4
O=C(O)c1ccc2c(c1)OCCO2,0%,-8%,1%,0,-1%,2
CC1=CC(C)C2C(=O)N(c3ccccc3)NC(=O)C2C1 (stereo not given),2%,5%,u,0,16µM*,2
COc1cc(/C=C2/C(=O)c3cccc([N+](=O)[O-])c3C2=O)c(Br)cc1O,u,-1%,10µM*,-15,1%,-6
Nc1n[nH]c2ccccc12,6%,1%,11%,8,-20%,24
